# Results filed as inconclusive are left out. The source made the active and inactive calls. Rule for the calls, unless noted: active = hit-call score of the fitted dose curve at least 0.9, where 1 is the maximum; inactive = score below 0.9.
# Columns and labels:
# [1] = CCTE_Shafer_MEA_dev_firing_rate_mean: CCTE's Neural Network Formation Assay for Mean Firing Rate, Shafer Lab (AID 2284031);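 for AC50: curve fitted for loss of firing so AC50 reflects decreased mean firing rate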
# Outline: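 Extracellular spike frequency, AUC over DIV 5–12 recordings, in rat cortical neuron MEA cultures dosed from plating; loss direction vs DMSO.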
# [2] = CCTE_Shafer_MEA_dev_per_burst_spike_percent: CCTE's Neural Network Formation Assay for Percent of Spikes in a Burst, Shafer Lab (AID 2284032);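 for AC50: fitted as a decrease in burst spike percentage below DMSO baseline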
# Outline: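 Value is trapezoidal AUC over recordings on days 5, 7, 9 and 12 of the well-mean fraction of spikes falling in single-electrode bursts; rat cortical cultures exposed continuously from plating, treatment renewed DIV 5 and 9, fitted downward against DMSO.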
# [3] = target: Estrogen receptor (Homo sapiens) (UniProt P03372); experiment: CCTE_Deisenroth_AIME_384WELL_LUC_Active: CCTE's 384-well Estrogen Receptor Transactivation Assay with AIME metabolic competence (ERTA luciferase; metabolism positive), Deisenroth Lab (AID 2284030; active = hit-call score of the fitted dose curve at least 0.9, where 1 is the maximum)
# Estrogen receptor (Homo sapiens), sequence (P03372 whole entry, looked up): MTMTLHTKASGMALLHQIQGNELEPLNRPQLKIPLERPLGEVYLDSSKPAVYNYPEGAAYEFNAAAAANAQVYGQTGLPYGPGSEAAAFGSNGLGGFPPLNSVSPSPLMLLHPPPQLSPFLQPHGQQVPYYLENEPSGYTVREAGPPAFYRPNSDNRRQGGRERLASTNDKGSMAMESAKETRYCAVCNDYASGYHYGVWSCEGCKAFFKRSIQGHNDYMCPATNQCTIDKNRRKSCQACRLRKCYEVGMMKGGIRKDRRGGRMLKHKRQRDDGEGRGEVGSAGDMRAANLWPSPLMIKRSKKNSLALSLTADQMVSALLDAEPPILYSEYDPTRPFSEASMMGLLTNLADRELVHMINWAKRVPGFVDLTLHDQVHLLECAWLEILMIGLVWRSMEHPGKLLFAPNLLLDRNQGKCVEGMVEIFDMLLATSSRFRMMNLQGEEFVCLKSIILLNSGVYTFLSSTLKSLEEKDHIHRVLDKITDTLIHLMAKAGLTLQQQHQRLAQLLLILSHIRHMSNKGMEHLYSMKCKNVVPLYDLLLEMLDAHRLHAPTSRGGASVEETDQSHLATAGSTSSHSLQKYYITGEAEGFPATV
# Outline: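 In this metabolism-positive format, a 2-hour exposure to alginate-immobilized rat S9 precedes a 24 hour luciferase transactivation readout in VM7Luc4E2 cells. Dosing spans 10 concentrations from 0.002 to 200 uM.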
# [4] = CCTE_Deisenroth_AIME_384WELL_CTox_Active: Cytotoxicity Assessment (CTOX) in CCTE's 384-well Estrogen Receptor Transactivation Assay with AIME metabolic competence (metabolism positive), Deisenroth Lab (AID 2284037; active = hit-call score of the fitted dose curve at least 0.9, where 1 is the maximum;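 note: chemicals first conditioned 2 h by alginate-bound induced rat liver S9 before cells; activity means signal loss indicating cell death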)
# Outline: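 VM7Luc4E2 breast cells received medium pre-incubated 2 h with chemical over alginate microspheres holding induced male Sprague Dawley rat liver S9; viability read 24 h later by protease-substrate fluorescence. Loss of signal, bidirectional fit, 0.002–200 uM.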
# [5] = target: Estrogen receptor (Homo sapiens) (UniProt P03372); experiment: CCTE_Deisenroth_AIME_96WELL_LUC_Active: CCTE's 96-well Estrogen Receptor Transactivation Assay with AIME metabolic competence (ERTA luciferase; metabolism positive), Deisenroth Lab (AID 2284023; active = hit-call score of the fitted dose curve at least 0.9, where 1 is the maximum)
# Outline: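 Metabolism-positive mode: induced rat hepatic S9 in alginate microspheres conditions test solutions (0.002 - 200 uM, 10 points) for 2 hours. VM7Luc4E2 ER luciferase reporter cells then exposed 24 h; positive-direction fit against 17beta-estradiol, n=4 typical.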
# [6] = target: Estrogen receptor (Homo sapiens) (UniProt P03372); experiment: CCTE_Deisenroth_AIME_96WELL_LUC_Inactive: CCTE's 96-well Estrogen Receptor Transactivation Assay without AIME metabolic competence (ERTA luciferase; metabolism negative), Deisenroth Lab (AID 2284025; active = hit-call score of the fitted dose curve at least 0.9, where 1 is the maximum)
# Outline: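 Metabolism-negative arm: chemicals (0.002–200 uM, 10 points) incubated 2 h with alginate-water microspheres, then medium moved onto VM7Luc4E2 cells for 24 h luciferase read-out. Positive direction vs 17beta-estradiol; n≥4 experiments.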
# [7] = CCTE_Deisenroth_AIME_96WELL_CTox_Active: Cytotoxicity Assessment (CTOX) in CCTE's 96-well Estrogen Receptor Transactivation Assay with AIME metabolic competence (metabolism positive), Deisenroth Lab (AID 2284028; active = hit-call score of the fitted dose curve at least 0.9, where 1 is the maximum)
# Outline: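 Cytotoxicity in VM7Luc4E2 breast cells after 24 h exposure to medium from a 2 h metabolic pre-incubation with induced rat hepatic S9 in alginate microspheres; fluorescent live-cell protease readout, 10-point series 0.002–200 uM, n=4.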
# [8] = CCTE_Deisenroth_AIME_96WELL_CTox_Inactive: Cytotoxicity Assessment (CTOX) in CCTE's 96-well Estrogen Receptor Transactivation Assay without AIME metabolic competence (metabolism negative), Deisenroth Lab (AID 2284029; active = hit-call score of the fitted dose curve at least 0.9, where 1 is the maximum)
# Outline: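 Cytotoxicity in VM7Luc4E2 breast cells was scored as loss of fluorescent signal from a live-cell protease substrate 24 h after exposure, using bidirectional curve fitting. Test media came from a 2 h metabolism-negative pre-incubation (alginate-water, no hepatic S9) of compounds at 0.002-200 uM, with at least four replicates.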
# [9] = CCTE_Shafer_MEA_acute_burst_duration_mean: CCTE's Neural Acute Assay for Mean Burst Duration, Shafer Lab (AID 2284014);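 note: hits are decreases in mean burst duration relative to DMSO controls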
# Outline: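 Acute exposure of mature rat cortical networks (DIV 13 or 15) grown on microelectrode arrays to 0.03-40 uM compound. Mean burst duration compared with the 40-min pre-dose baseline over a 40-min post-dose recording at 37 C.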
# [10] = CCTE_Shafer_MEA_acute_per_burst_spike_number_mean: CCTE's Neural Acute Assay for Average Number of Spikes Per Burst, Shafer Lab (AID 2284015);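 note: hits are decreases in mean spikes per burst versus baseline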
# Outline: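 Rat primary cortical neurons on 48-well MEAs (DIV 13 or 15) were treated with 0.03-40 uM compound at 37 C. Mean spikes per burst over 40 min were recorded before and after exposure and expressed as percent change from baseline, relative to DMSO.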
# [11] = CCTE_Shafer_MEA_acute_interburst_interval_mean: CCTE's Neural Acute Assay for Mean Interburst Interval, Shafer Lab (AID 2284016);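 note: percent change of mean interburst interval versus each well's own pre-dose baseline; curves fitted for decrease in interburst interval relative to DMSO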
# Outline: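 Rat primary cortical neurons on 48-well MEAs at DIV 13 or 15 were exposed acutely to 0.03-40 uM. Spikes detected at 8x rms noise, 37 C. Mean interburst interval from 40 min recordings expressed as percent change from 40 min pre-treatment baseline.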
# [12] = CCTE_Shafer_MEA_acute_burst_percentage_mean: CCTE's Neural Acute Assay for Percentage of Spikes in a Burst, Shafer Lab (AID 2284017);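 note: curve fitted for loss of signal so potency reflects decreased burst percentage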
# Outline: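 Primary rat cortical neurons on 48-well MEA plates, treated on DIV 13 or 15 at 0.03-40 uM. Spikes detected at 8x rms noise at 37C; percent change from 40-min baseline to 40-min post-dose recording, fitted versus DMSO.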
# [13] = CCTE_Shafer_MEA_acute_burst_percentage_std: CCTE's Neural Acute Assay for Standard Deviation of Burst Percentage, Shafer Lab (AID 2284018);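 note: fitted in the negative direction so actives lower burst percentage SD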
# Outline: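 Primary rat cortical neurons on 16-electrode MEA wells were recorded 40 min at baseline (DIV 13 or 15), then 40 min after compound (0.03-40 uM), at 37 C. Well value is SD across electrodes of spikes-in-bursts/total spikes; endpoint is percent change, DMSO-referenced.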
# [14] = CCTE_Shafer_MEA_acute_per_network_burst_spike_number_mean: CCTE's Neural Acute Assay for Average Number of Spikes in a Network Burst, Shafer Lab (AID 2284019)
# Outline: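 Acute exposure of rat primary cortical networks (DIV 13/15) on MEAs; adaptive spike detection at 8x rms noise, 37 C. Percent change in spikes per network burst after 40 min with compound (0.03-40 uM), negative direction vs DMSO.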
# [15] = CCTE_Shafer_MEA_acute_per_network_burst_spike_number_std: CCTE's Neural Acute Assay for Standard Deviation of Number of Spikes in a Network Burst, Shafer Lab (AID 2284020);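 note: fitted for decrease in spike-number SD versus DMSO so actives lower it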
# Outline: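 Acute MEA exposure, rat cortical neurons, 0.03-40 uM. Per-well % change versus own baseline; DMSO as negative control.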
# [16] = CCTE_Shafer_MEA_acute_per_network_burst_electrodes_number_mean: CCTE's Neural Acute Assay for Mean Number of Electrodes in a Network Burst, Shafer Lab (AID 2284021);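 note: curves fitted for decreases only so hits reduce electrodes per burst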
# Outline: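 Cultures of rat cortex neurons were exposed on DIV 13 or 15 to compounds at 0.03-40 uM in at least three wells each. Activity over 40 min before and 40 min after exposure at 37 C gave the percent change in electrodes per network burst.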
# [17] = CCTE_Shafer_MEA_acute_network_burst_percentage: CCTE's Neural Acute Assay for Percentage of Network Bursts, Shafer Lab (AID 2284022);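 note: curves fitted for loss so actives lower network burst percentage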
# Outline: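 Cortical neurons from rat were grown over microelectrode arrays and used on day 13 or 15 in vitro. Wells with at least 10 active electrodes received test chemical at 0.03-40 uM. Activity during 40 min of exposure was compared with the preceding 40-min baseline.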
# [18] = CCTE_Shafer_MEA_acute_cross_correlation_area: CCTE's Neural Acute Assay for Area of Cross Correlation, Shafer Lab (AID 2284024);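 note: area under pooled inter-electrode spike cross-correlation near zero lag as percent change from own baseline; curves fitted for loss of cross-correlation area so actives lower synchrony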
# Outline: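 Acute exposure of mature rat cortical networks (day 13 or 15 post-plating) to 0.03-40 uM compound. Spontaneous spiking on MEA, 40 min pre- and post-dose at 37 C.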
# [19] = CCTE_Shafer_MEA_acute_cross_correlation_HWHM: CCTE's Neural Acute Assay for Cross Correlation at Half Width at Half Maximum, Shafer Lab (AID 2284026);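 note: percent change per well from pre-dose baseline in spike cross-correlogram half width; hits are a decrease in cross-correlogram half width relative to DMSO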
# Outline: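 Primary cortex (rat), MEA, DIV 13/15; compound 0.03-40 uM; 40 min pre + 40 min post at 37 C; spike threshold 8x rms; wells need ≥10 active electrodes; endpoint = % change in cross-correlogram HWHM vs baseline, DMSO negative control.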
# [20] = CCTE_Shafer_MEA_acute_synchrony_index: CCTE's Neural Acute Assay for Synchrony, Shafer Lab (AID 2284027);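 note: network synchrony index of spontaneous spiking in primary rat cortical neurons on MEAs; fitted for loss of signal so actives lower synchrony relative to DMSO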
# Outline: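 Acute exposure of rat primary cortical neurons (DIV 13 or 15) at 0.03-40 uM. Synchrony index, 40 min before vs after, as % change relative to DMSO control.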
structure (smiles),measurement,setting,value
OCC(F)(F)C(F)(F)C(F)(F)C(F)(F)C(F)(F)C(F)(F)C(F)(F)C(F)(F)CO,outcome,[1],inactive
same,outcome,[2],inactive
CCCCCCCC/C=C\CCCCCCCC(=O)OCC(O)CO (stereo not drawn),outcome,[3],inactive
OCC(F)(F)C(F)(F)C(F)(F)C(F)(F)C(F)(F)C(F)(F)CO,outcome,[1],inactive
same,outcome,[2],inactive
OCC(O)CC(F)(F)C(F)(F)C(F)(F)C(F)(F)F (stereo not drawn),outcome,[1],inactive
same,outcome,[2],inactive
O=C(c1ccccc1)c1ccc(O)cc1O,AC50,[3],42300 nM (active)
same,outcome,[4],inactive
CO[Si](C)(CCC(F)(F)C(F)(F)C(F)(F)C(F)(F)C(F)(F)C(F)(F)F)OC,outcome,[1],inactive
same,outcome,[2],inactive
O=C1C=CC(=O)N1c1ccccc1,outcome,[3],inactive
same,outcome,[4],inactive
O=S(=O)(O)CCC(F)(F)C(F)(F)C(F)(F)C(F)(F)C(F)(F)C(F)(F)C(F)(F)C(F)(F)F,outcome,[1],inactive
same,outcome,[2],inactive
N#Cc1ccccc1O,outcome,[3],inactive
same,outcome,[4],inactive
NC(=O)C(F)(F)C(F)(F)C(F)(F)F,outcome,[1],inactive
same,outcome,[2],inactive
CCCCC(CC)COC(=O)c1ccc(N(C)C)cc1 (stereo not drawn),outcome,[5],inactive
same,AC50,[6],16200 nM (active)
same,outcome,[7],inactive
same,outcome,[8],inactive
CC(C)(C)c1cc(Cc2cc(C(C)(C)C)c(O)c(C(C)(C)C)c2)cc(C(C)(C)C)c1O,outcome,[3],inactive
same,outcome,[4],inactive
CC(C)OC=O,outcome,[4],inactive
C=CC(=O)OCCC(F)(F)C(F)(F)C(F)(F)C(F)(F)F,outcome,[1],inactive
same,outcome,[2],inactive
CCCCCCCC/C=C\CCCCCCCC(=O)N(C)CC(=O)O,AC50,[4],124000 nM (active)
OCC(F)(F)C(F)(F)C(F)(F)CO,outcome,[1],inactive
same,outcome,[2],inactive
CCCCOC(=O)C(C)O (stereo not drawn),outcome,[3],inactive
same,outcome,[4],inactive
NC(=O)C(F)(F)C(F)(F)C(F)(F)C(F)(F)C(N)=O,outcome,[1],inactive
same,outcome,[2],inactive
OC(O)C(F)(F)C(F)(F)F,outcome,[1],inactive
same,outcome,[2],inactive
Cc1ccc(O)c(-n2nc3ccccc3n2)c1,AC50,[5],21700 nM (active)
same,AC50,[6],10200 nM (active)
same,outcome,[7],inactive
same,outcome,[8],inactive
same,AC50,[3],51300 nM (active)
FC(F)(F)C(F)(F)C(F)(F)C(F)(F)C(F)(F)C(F)(F)C(F)(F)CCI,outcome,[1],inactive
same,outcome,[2],inactive
NC(O)(C(F)(F)F)C(F)(F)F,outcome,[1],inactive
same,outcome,[2],inactive
CC(=O)CCC(C)C,outcome,[3],inactive
same,outcome,[4],inactive
CCOC(OCC)OCC,outcome,[3],inactive
same,outcome,[4],inactive
O=C(O)C(F)(F)C(F)(F)C(F)(F)OC(F)(F)F,outcome,[1],inactive
same,outcome,[2],inactive
C=CC(=O)OCC(F)(F)C(F)(F)C(F)(F)COC(=O)C=C,AC50,[1],4710 nM (active)
same,AC50,[2],4390 nM (active)
O=S(=O)(O)CCC(F)(F)C(F)(F)C(F)(F)C(F)(F)F,outcome,[1],inactive
same,outcome,[2],inactive
NC(=O)C(F)(F)C(F)(F)C(F)(F)C(F)F,outcome,[1],inactive
same,outcome,[2],inactive
OCCCCC(F)(F)C(F)(F)C(F)(F)C(F)(F)F,outcome,[1],inactive
same,outcome,[2],inactive
CCN=C1C=CC(=C(c2ccc(N(CC)CC)cc2)c2ccc(N(CC)CC)cc2)c2ccccc21,outcome,[9],inactive
same,AC50,[10],518 nM (active)
same,AC50,[11],361 nM (active)
same,AC50,[12],549 nM (active)
same,outcome,[13],inactive
same,outcome,[14],inactive
same,AC50,[15],718 nM (active)
same,AC50,[16],498 nM (active)
same,AC50,[17],762 nM (active)
same,AC50,[18],302 nM (active)
same,AC50,[19],883 nM (active)
same,AC50,[20],541 nM (active)
same,AC50,[4],59100 nM (active)
CCN(CCO)S(=O)(=O)C(F)(F)C(F)(F)C(F)(F)C(F)(F)C(F)(F)C(F)(F)C(F)(F)C(F)(F)F,outcome,[1],inactive
same,outcome,[2],inactive
CNS(=O)(=O)C(F)(F)C(F)(F)C(F)(F)C(F)(F)C(F)(F)C(F)(F)C(F)(F)C(F)(F)F,outcome,[1],inactive
same,outcome,[2],inactive
OCC1CCCO1 (stereo not drawn),outcome,[3],inactive
